Results published in PubChem BioAssay.
Active and inactive are the calls of the source.

Assay: E. coli growth modulation, two-sided OD650, primary screen, E. coli filamentation project, strain DRC41, 24 h (AID 1093);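 further: MC1000 strain lacking acrAB efflux and sulA so SOS filamentation is blocked; test concentration not given here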
Details: OD650, 24 h, higher = more signal, called active from +8 up or from −8 down
With `COc1ccc(CN(C2=CC[C@@]3(C(N)=O)C(=O)C(Cl)=C(Cl)C(=O)[C@@]3(C#N)C2)S(=O)(=O)c2ccc(Br)cc2)cc1` the z-score was 1.29 (inactive).
In the case of `COC(=O)c1cn(C[C@@H](Cc2ccccc2)NC(=O)N[C@H](CO)CCc2oc(C(C)=O)c(C(=O)OC)c2C(=O)OC)nn1`, the z-score is reported as 1.01 (inactive).
In the case of `CCOC(=O)C[C@H]1[C@H](OC(=O)c2cc3ccccc3oc2=O)[C@@H](NC(=O)c2ccc(-c3ccccc3)cc2)c2cc(OCCCO)ccc2N1C(=O)c1ccccc1`, the z-score is reported as 1.56 (inactive).
With `COC(=O)[C@@]1(Cc2ccc(OC)cc2)[C@H]2c3cc(C(=O)N(C)C)n(C[C@H](O)CO)c3C[C@H]2CN1C(=O)c1ccccc1` the z-score was -1.02 (inactive).
For `CC(C)[Si](C#C[Si](C(C)C)(C(C)C)C(C)C)(O[C@H](C)c1cn([C@H](CO)Cc2ccccc2)nn1)C(C)C`, the z-score was 1.51 (inactive).
With `CCOC(=O)C1=CC[C@@H](c2ccccc2C(F)(F)F)N(S(=O)(=O)c2ccc(C)cc2)[C@H]1c1ccc(C#N)cc1` the z-score was -0.156 (inactive).
For `C[N+](C)(C)CCCC[C@@H]1NC(=O)[C@H]2C[C@@H](C(=O)NCCCCCCN)[C@@H](c3ccc(O)cc3)N2C1=O`, the z-score was 0.766 (inactive).
For `CC(C)N1CC=CC23O[C@@H]4C=CCOC(=O)[C@@H]4[C@H]2C(=O)N(CCCO)[C@@H]3C1=O` (stereo partly drawn), the z-score was 2.67 (inactive).

Assay: small-molecule microarray binders of probe aLefty2, primary screen, biochemical, biotinylated probe, 635/667 nm fluorescence (AID 1094);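 further: score merges spot fluorescence near 667 nm with spot signal-to-noise ratio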
Details: higher = more signal
`COC(=O)C(CC#Cc1ccc2c(c1)[C@]1(C(=O)N2)[C@H](C(=O)N2CCN(c3ncccn3)CC2)[C@H]2C(=O)O[C@H](c3ccccc3)[C@H](c3ccccc3)N2[C@@H]1c1ccc(OCCO)cc1)C(=O)OC` gave a composite z-score of 0.0008.
`COCCOC(=O)N1C(=O)[C@@]2(c3cc(C#CC4=CCCCC4)ccc31)[C@H](c1ccccc1OCCO)N1[C@H](c3ccccc3)[C@H](c3ccccc3)OC(=O)[C@H]1[C@@H]2C(=O)N1CCCCCCC1` gave a composite z-score of -0.573.
`CCOC(=O)C[C@H]1[C@H](OC(=O)c2ccc(C(=O)c3ccccc3)cc2)[C@@H](NC(=O)Cc2ccc(OC)cc2)c2cc(OCCCO)ccc2N1C(=O)c1ccccc1` showed a composite z-score of 0.0759.
Work on `C=CC[C@@]1(C(=O)N2CCOCC2)N=C(c2ccc(OCCCO)cc2)O[C@@H]1c1ccccc1CN=[N+]=[N-]` yielded a composite z-score of 0.691.
Compound `NC(=O)NCC#Cc1ccc2c(c1)[C@]1(C(=O)N2)[C@H](C(=O)NC[C@H](O)c2ccccc2)[C@H]2C(=O)O[C@H](c3ccccc3)[C@H](c3ccccc3)N2[C@@H]1c1ccc(OCCO)cc1` has a composite z-score of 0.156.
`C=C(COC)/C(=C/C[C@H](OC(=O)c1ccncc1)c1ccccc1OCCO)c1cnc2ccccc2c1` gave a composite z-score of -0.345.
`[N-]=[N+]=Nc1ccccc1C[C@]1(C(N)=O)N=C(c2ccc(OCCCO)cc2)O[C@H]1c1ccccc1N=[N+]=[N-]` gave a composite z-score of 0.546.
With `CN1C(=O)C2C=CC(C(O)c3ccccn3)N(N(c3ccccc3)c3ccccc3)C2C1=O` (stereo not drawn) the composite z-score was 0.235.
In the case of `NCCCCCCNC(=O)[C@@H]1C[C@@H]2C(=O)N[C@@H](CCCCN)C(=O)N2[C@@H]1c1cccc(OCCO)c1`, the composite z-score is reported as 0.885.
Work on `O=C1N(Cc2ccccc2)c2ccccc2[C@@H]2OC(c3ccc(OCCCO)cc3)=N[C@]12Cc1ccccc1` yielded a composite z-score of 0.0759.
With `CCCCCCCCCCC(O)C1C=CC2C(=O)N(C)C(=O)C2N1NC(=O)OC(C)(C)C` (stereo not drawn) the composite z-score was -0.0725.
Compound `OCCCC1=CC(c2ccc(CN3CCCC3)cc2)N(Cc2sc3ccccc3c2Cl)CC1` (stereo not drawn) has a composite z-score of 0.0998.
`[N-]=[N+]=Nc1ccccc1[C@@H]1OC(c2ccc(OCCCO)cc2)=N[C@]1(Cc1ccccc1)C(=O)NCC(O)CO` (stereo partly drawn) showed a composite z-score of 0.589.
With `C=CCC(OC(C)=O)[C@@H]1[C@@H](N(Cc2cc3ccccc3o2)C(=O)c2ccc(-c3ccccc3)cc2)c2cc(OCCCO)ccc2N1C(=O)c1ccc2ccccc2c1` (stereo partly drawn) the composite z-score was -0.0485.
With `Cc1cc(C)c(C(O)C2C=CC3C(=O)N(c4ccccc4)C(=O)C3N2Nc2ccc(C(C)C)cc2)c(C)c1` (stereo not drawn) the composite z-score was 0.255.
In the case of `COc1cc(OC)c(C(O)C2C=CC3C(=O)N(c4ccccc4)C(=O)C3N2Nc2ccccc2)cc1Br` (stereo not drawn), the composite z-score is reported as 0.167.
In the case of `CO[C@H]1O[C@H](CO)[C@@H](OC(=O)Nc2ccccc2-c2ccccc2)[C@H](OC(=O)Nc2ccc3c(c2)OCO3)[C@H]1OC(=O)Nc1ccc2c(c1)OCO2`, the composite z-score is reported as 0.132.
In the case of `CC1CC/C=C\[C@H]2OC34C=CCN(c5ccc(Cl)cc5)C(=O)[C@H]3N(CCCCCO)C(=O)[C@]4(C)C2C(=O)O1` (stereo partly drawn), the composite z-score is reported as -0.233.
Work on `CC(C)N1C(=O)c2ccccc2[C@@H](C(=O)NC2CC2)[C@@H]1c1ccc(CO)cc1` yielded a composite z-score of -0.117.
Compound `COCCCNC(=O)[C@@]1(Cc2ccccc2CN=[N+]=[N-])N=C(c2ccc(OCCCO)cc2)O[C@H]1c1ccccc1` has a composite z-score of 0.0235.
With `COc1ccc([Si](C)(C)[C@@H]2[C@@H](CCO)O[C@]3(C(=O)N(Cc4ccc(N5CCCCC5=O)cc4)c4ccccc43)[C@H]2C)cc1` the composite z-score was -0.181.
With `C=C(/C(=C/C[C@@H](OC(C)=O)c1cccc(OCCO)c1)c1cc(C(=O)OC)ccc1OC)C(C)C` the composite z-score was 0.0347.
With `C=C(COC)C(=O)CC[C@@H](OC(=O)c1cccnc1)c1ccc(OCCO)cc1` the composite z-score was 0.0047.
For `CN(C)c1ccc(C(O)C2C=CC3C(=O)N(c4ccccc4)C(=O)C3N2Nc2ccc([N+](=O)[O-])cc2)cc1` (stereo not drawn), the composite z-score was 0.401.
Work on `C=C[C@@H](COC(C)=O)N(C(=O)OC(C)(C)C)S(=O)(=O)c1ccc(Br)cc1` yielded a composite z-score of 0.132.
Work on `CCCC[C@@H](O)C1=C(COc2ccccc2)C[C@H]2C(=O)N(C)C(=O)[C@H]2[C@H]1CO` yielded a composite z-score of -0.247.
With `COC(=O)c1ccc([C@H](NC(=O)c2ccco2)[C@]2(C)C[C@H]2C2CCCCC2)cc1` the composite z-score was -0.0986.
Compound `COc1ccc(CN(C2=CC[C@@]3(C(N)=O)C(=O)C(Cl)=C(Cl)C(=O)[C@@]3(C#N)C2)S(=O)(=O)c2ccc(Br)cc2)cc1` has a composite z-score of 0.0496.
`COC(=O)c1cn(C[C@@H](Cc2ccccc2)NC(=O)N[C@H](CO)CCc2oc(C(C)=O)c(C(=O)OC)c2C(=O)OC)nn1` gave a composite z-score of -0.147.
`CCOC(=O)C[C@H]1[C@H](OC(=O)c2cc3ccccc3oc2=O)[C@@H](NC(=O)c2ccc(-c3ccccc3)cc2)c2cc(OCCCO)ccc2N1C(=O)c1ccccc1` showed a composite z-score of -0.0367.
With `COC(=O)[C@@]1(Cc2ccc(OC)cc2)[C@H]2c3cc(C(=O)N(C)C)n(C[C@H](O)CO)c3C[C@H]2CN1C(=O)c1ccccc1` the composite z-score was 0.955.
Compound `CC(C)[Si](C#C[Si](C(C)C)(C(C)C)C(C)C)(O[C@H](C)c1cn([C@H](CO)Cc2ccccc2)nn1)C(C)C` has a composite z-score of -0.0961.
For `CCOC(=O)C1=CC[C@@H](c2ccccc2C(F)(F)F)N(S(=O)(=O)c2ccc(C)cc2)[C@H]1c1ccc(C#N)cc1`, the composite z-score was -0.0099.
In the case of `C[N+](C)(C)CCCC[C@@H]1NC(=O)[C@H]2C[C@@H](C(=O)NCCCCCCN)[C@@H](c3ccc(O)cc3)N2C1=O`, the composite z-score is reported as 0.265.
`CC(C)N1CC=CC23O[C@@H]4C=CCOC(=O)[C@@H]4[C@H]2C(=O)N(CCCO)[C@@H]3C1=O` (stereo partly drawn) gave a composite z-score of -0.178.
